# High-throughput results deposited in PubChem BioAssay by The Scripps Research Institute Molecular Screening Center.
# The list is not random: actives were taken first. Their share in the collection is about 1.1%.
# MsrA inh: bovine MsrA enzyme inhibitors, primary screen, biochemical, absorbance, HTS; Methionine sulfoxide reductase A (Bos taurus); hit rate 0.75% among 360,000; purified bovine MsrA, absorbance read-out; inhibition, % at 15.5 µM;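 note: 0% = vehicle wells with enzyme and 100% = reference inhibitor wells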
# PKA-R2B act: activators of PKA-R2B holoenzyme, primary screen, biochemical, fluorescence polarization, Cy5-IP20, human; PKA-R2B holoenzyme dissociation; R2B truncated from residue 108, S112A mutant; 0% DMSO only, 100% 113 µM cGMP; activation, % at 11.4 µM; hit rate 0.079% among 340,000;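 active = activation above a cutoff set at the mean over all compounds plus 3 SD, cut at about 18% in these data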;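 note: higher means more holoenzyme dissociation and a rise in polarization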
# Target sequence (P31323 whole entry, looked up, other chains not shown, the tested form may be a part): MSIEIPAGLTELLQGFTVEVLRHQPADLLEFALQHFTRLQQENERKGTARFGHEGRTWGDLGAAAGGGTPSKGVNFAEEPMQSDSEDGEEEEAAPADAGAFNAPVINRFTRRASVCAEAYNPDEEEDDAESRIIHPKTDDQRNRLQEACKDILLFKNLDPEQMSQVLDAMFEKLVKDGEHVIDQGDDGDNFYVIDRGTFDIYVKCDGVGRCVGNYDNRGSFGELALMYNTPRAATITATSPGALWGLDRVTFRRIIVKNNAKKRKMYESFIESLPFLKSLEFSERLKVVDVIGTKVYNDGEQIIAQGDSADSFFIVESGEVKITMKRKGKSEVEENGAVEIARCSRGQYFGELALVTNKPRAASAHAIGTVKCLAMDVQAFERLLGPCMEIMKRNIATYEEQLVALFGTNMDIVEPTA
# PKA-R1A activ: activators of PKA-R1A holoenzyme, primary screen, biochemical, fluorescence polarization, Cy5-IP20, bovine R1A, mouse PKAc | hit rate 0.083% among 340,000 | PKA-R1A dissociation; scaled: DMSO 0%, 113 µM cGMP 100% | AID 504707, 2011 | activation, % at 11.4 µM | cAMP-dependent protein kinase type I-alpha regulatory subunit (Bos taurus) + …;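 active = percent activation above the mean of all tested compounds plus 3 SD, cut at about 19% in these data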;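 note: higher means more PKAc released from R1A so a rise in polarization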
# bovine MsrA act: bovine MsrA enzyme activators, primary screen, biochemical, absorbance, HTS; Methionine sulfoxide reductase A (Bos taurus); activation, % at 10.6 µM; purified bovine MsrA, absorbance read-out; hit rate 0.3% among 360,000; AID 602163, 2012; in the data active = activation above about 7.5%;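 note: 0% = vehicle and 100% = reference activator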
# MsrA conf: bovine MsrA inhibitors, retest, confirmation, biochemical, absorbance, HTS; shares compounds with MsrA inh; purified bovine MsrA, absorbance read-out; inhibition, % at 15.5 µM; hit rate 41% among 2,300;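 note: coupled to thioredoxin reductase with NADPH and selenocystamine and DMSO as substrate; 0% = vehicle only and 100% = full effect of reference inhibitor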
# Numbers without * were called inactive; nt = not tested or not shown. Cut-off read from the data, not from the text of the source, unless noted: active = inhibition above about 4.5%; inactive = the rest.
SMILES,MsrA inh,PKA-R2B act,PKA-R1A activ,bovine MsrA act,MsrA conf
Cc1nc(N2CCOCC2)sc1C=O,6.6*,3,3,-7,4
O=C(c1ccc(Cl)cc1)C1C2C(=O)N(c3ccccc3)C(=O)C2C2CCCN21 (stereo unspecified),1,-4,4,-4,nt
COC(=O)C1=C(C)N(C)C(=NCc2cc(OC)c(OC)c(OC)c2)NC1c1ccc(Cl)cc1 (stereo unspecified),1,nt,nt,nt,nt
Cc1c(C2Nc3ccccc3C2C)[nH]c2ccccc12 (stereo unspecified),0,nt,nt,nt,nt
CCc1c(-c2cccc(F)c2)ncn1CCc1ccccc1OC,0,nt,nt,nt,nt
O=C(N/N=C/c1ccc[nH]1)c1ccc(O)cc1,5.3*,15,-4,-3,4
CCOC(=O)c1ccccc1NC(=O)CN(c1ccccc1OC)S(C)(=O)=O,-1,3,-5,-2,nt
N#C/C(=C/c1ccc(Br)o1)C(N)=O,4.7*,7,-6,-4,5.5*
O=C(O)c1cccc2c1C(=O)c1cc([N+](=O)[O-])cc([N+](=O)[O-])c1-2,5.6*,8,5,-12,4
CC(=O)OCC(=O)Nc1ccc(N=Nc2ccccc2)cc1,5.9*,-6,-2,-6,4
Cc1cc(C(=O)N/N=C/C=C/c2ccccc2)c(C)o1,4.7*,4,-4,-5,4
N#C/C(=C\c1ccco1)C(=O)Nc1ccc(S(N)(=O)=O)cc1,4,5,1,-13,nt
CCc1nnc(NC(=O)CCS(=O)(=O)c2ccc(C)cc2)s1,0,0,-3,-7,nt
Nc1cc2sc(-c3ccc(C(=O)O)cc3)nc2cc1Cl,5.5*,6,5,-3,4
CC(C)C1CC(N(C)C)=CC(=S)N1 (stereo unspecified),2,nt,nt,nt,nt
CCn1c(=NC(=O)c2ccco2)sc2cccc(F)c21,4.9*,-6,-10,-3,4
CC(=NCc1cccc(Cl)c1)c1nc(-c2ccco2)oc1O,5.9*,-11,-8,-6,2
COc1ccc(C2=CC(=O)CC(C)(C)C2)cc1OC,4.8*,-1,1,-11,2
O=C1C(C=NCCCN2CCCC2=O)=C(O)c2ccccc21,5.2*,3,5,-2,3
CC(=O)CSc1ccc(-c2nc3ccccc3[nH]2)cn1,2,1,-5,-5,nt
O=C(O)c1ccc(/C=N/NC(=S)NCCN2CCOCC2)cc1,6.1*,-1,-17,-12,2
CCOC(=O)c1cccc(S(=O)(=O)N(CCO)Cc2cc3cc(OC)c(OC)cc3[nH]c2=O)c1,5.1*,-10,2,-6,2
O=C(O)c1cccc(NC2=C(n3nnc4ccccc43)C(=O)c3ccccc3C2=O)c1,32*,2,0,0,28*
Cc1cc(N2CCNC[C@@H]2C)ccc1N1CCN(Cc2ccccc2)[C@@H](C)C1,-1,nt,nt,nt,nt
BrC(/C=C\c1ccccc1)=N/Nc1nc(N2CCOCC2)nc(N2CCOCC2)n1,6.7*,-6,-5,-10,4.6*
SMILES,MsrA inh,PKA-R2B act,PKA-R1A activ,bovine MsrA act,MsrA conf
O=C1NC(=O)/C(=C/c2ccc(O)cc2)S1,4.9*,3,5,-6,4.6*
CN(/N=C/c1cc(Br)cc(Br)c1O)c1cccc(C(F)(F)F)n1,5.8*,-3,-14,-3,0
O=C(N/N=C\C=C\c1ccc2c(c1)OCO2)c1cccnc1,8.0*,-16,-4,-15,5.7*
CCN(/N=C/C=C/c1ccccc1)c1cc(=O)n(C)c(=O)[nH]1,11*,2,7,-8,11*
O=C(NCc1ccco1)C1C(=O)Nc2ccccc2C(=O)N1C1CCCCC1 (stereo unspecified),2,nt,nt,nt,nt
COC(=O)C1=C(C)N(Cc2ccc(C(F)(F)F)cc2)C(=NCc2ccc(C(F)(F)F)cc2)NC1c1ccc(F)cc1 (stereo unspecified),-2,nt,nt,nt,nt
S=C(SCc1cc(Cl)cc2c1OCOC2)N1CCSCC1,3,nt,nt,nt,nt
COc1ccc2[nH]c(C(=O)N/N=C/c3ccccc3OC)cc2c1,5.8*,-9,-3,-5,5.4*
Cc1cc(N(CCO)CCO)nc(-n2nc(C)cc2C)n1,2,-1,-2,-3,nt
COc1ccc(C(=O)Nc2ccc3c(c2)C(=O)c2ccccc2C3=O)cc1OC,0,-3,8,-7,nt
COc1ccc2nc(NC(=O)c3ccco3)sc2c1,4.7*,-3,-6,-2,3
Cc1cc(=O)[nH]c(N/N=C/C=C/c2ccccc2)n1,11*,-5,1,-8,4
COc1ccc(C=CC(=O)c2ccc(OC)c(OC)c2)cc1O,4.7*,3,2,-11,3
COc1ccc(-c2noc(CN(C)C(=O)c3ccc4c(c3)OCO4)n2)cc1OC,0,0,14,-2,nt
Cn1cnc2c(N/N=C/c3cccs3)ncnc21,5.2*,nt,nt,-5,6.9*
O=c1[nH]c(/C=C/c2ccc([N+](=O)[O-])cc2)c([N+](=O)[O-])c(=O)[nH]1,5.4*,-9,-1,-6,5.6*
CCc1c(-c2ccccc2)ncn1CCc1ccccc1OC,0,nt,nt,nt,nt
CCCOc1ccc2[nH]c(C(=O)N/N=C/c3cc(OC)c(OC)c(OC)c3)cc2c1,2,-4,-2,-4,nt
O=C(c1ccc(CN2CCOCC2)cc1)N1CCN(Cc2ccccc2)CC1,-1,10,7,-2,nt
